Measurements reported in PubChem BioAssay.
Results filed as inconclusive are left out. Active and inactive are the calls of the source. Unless noted, how the calls were made is not given here.

Assays:
[1] = viability loss with induced miR-34 in A549 – imaging, A549 dox-inducible miR-34, nuclei and caspase counts, primary screen (AID 1347080;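 active means compounds whose cell count with miR-34 switched on is under 0.7 times the count with it off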); settings: A549 miR-34 inducible, Hoechst nuclei count, 48 h
[2] = blockers of cellular phospholipid synthesis – cell-based, LOPAC library, screen 4, primary screen (AID 1347384); settings: animal cells, phospholipid biosynthesis inhibition screen; at 10 µM
[3] = galactose survival enhancers in mitochondrial complex I cybrids – cell-based, galactose medium, ATP luminescence, primary screen (AID 1645843;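 active means z-score of at least 1.8 in each of two replicates, scored against plate mean and spread of sample wells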;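 further: positive z means more ATP and so rescue of galactose-driven cybrid death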); settings: complex I mutant cybrid cells, 72 h, stronger effect = higher value
[4] = compounds altering circadian rhythm period length – cell-based, LOPAC library, luminescence reporter (AID 2774); settings: circadian reporter cells, at 7 µM, actives lie on both sides;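 further: values are relative to mean of DMSO wells on each plate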
[5] = compounds altering viability of human ES cells (AID 493140); settings: human embryonic stem cell survival screen; stronger effect = higher value;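 further: cells exposed to compounds for four days before counting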
[6] = tested on: Hepatitis C virus NS3 helicase; assay: blockers of NS3h binding to ssDNA – biochemical, fluorescence polarization, LOPAC1280 library, primary screen (AID 687035; in the data active means inhibition above about 37%); settings: Purified HCV NS3 helicase, Cy5-dT15 ssDNA binding fluorescence polarization; stronger effect = higher value; concentration not given here
[7] = compounds altering Cy5-DNA-NS3h complex signal – biochemical, LOPAC1280, artefact control for HCV NS3 helicase inhibitor project (AID 687037); settings: Cy5-DNA-NS3h complex fluorescence interference counterscreen
[8] = P. berghei load reduction in hepatocytes – cell-based, HepG2, luciferase luminescence, HepG2 viability, primary screen (AID 624349; in the data active means parasite load remaining mostly below about 12%, no sharp cut-off; inactive means mostly above about 10%;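 further: 100% = mean of DMSO negative control wells on the same plate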); settings: P. berghei liver stage in HepG2, luciferase luminescence, concentration not given here; parasite load remaining: stronger effect = lower value; viability: measured here: HepG2 viability without parasites
[9] = molecular target: ATP-dependent translocase ABCB1 (Homo sapiens) (UniProt P08183); assay: P-glycoprotein substrate transport blockade – cell-based (AID 377; in the data active means fluorescence slope change above about 50%); settings: MDR1-expressing cells, fluorescent substrate accumulation slope; stronger effect = higher value; concentration not given here
[10] = stronger effect = lower value, cell number ratio, induced over uninduced
[11] = measured here: relative caspase fold change +Dox/-Dox
[12] = measured here: total cells with miR-34 induction, stronger effect = lower value
[13] = measured here: total cells without miR-34 induction

Sequence of ATP-dependent translocase ABCB1 (Homo sapiens) (P08183 whole entry, looked up): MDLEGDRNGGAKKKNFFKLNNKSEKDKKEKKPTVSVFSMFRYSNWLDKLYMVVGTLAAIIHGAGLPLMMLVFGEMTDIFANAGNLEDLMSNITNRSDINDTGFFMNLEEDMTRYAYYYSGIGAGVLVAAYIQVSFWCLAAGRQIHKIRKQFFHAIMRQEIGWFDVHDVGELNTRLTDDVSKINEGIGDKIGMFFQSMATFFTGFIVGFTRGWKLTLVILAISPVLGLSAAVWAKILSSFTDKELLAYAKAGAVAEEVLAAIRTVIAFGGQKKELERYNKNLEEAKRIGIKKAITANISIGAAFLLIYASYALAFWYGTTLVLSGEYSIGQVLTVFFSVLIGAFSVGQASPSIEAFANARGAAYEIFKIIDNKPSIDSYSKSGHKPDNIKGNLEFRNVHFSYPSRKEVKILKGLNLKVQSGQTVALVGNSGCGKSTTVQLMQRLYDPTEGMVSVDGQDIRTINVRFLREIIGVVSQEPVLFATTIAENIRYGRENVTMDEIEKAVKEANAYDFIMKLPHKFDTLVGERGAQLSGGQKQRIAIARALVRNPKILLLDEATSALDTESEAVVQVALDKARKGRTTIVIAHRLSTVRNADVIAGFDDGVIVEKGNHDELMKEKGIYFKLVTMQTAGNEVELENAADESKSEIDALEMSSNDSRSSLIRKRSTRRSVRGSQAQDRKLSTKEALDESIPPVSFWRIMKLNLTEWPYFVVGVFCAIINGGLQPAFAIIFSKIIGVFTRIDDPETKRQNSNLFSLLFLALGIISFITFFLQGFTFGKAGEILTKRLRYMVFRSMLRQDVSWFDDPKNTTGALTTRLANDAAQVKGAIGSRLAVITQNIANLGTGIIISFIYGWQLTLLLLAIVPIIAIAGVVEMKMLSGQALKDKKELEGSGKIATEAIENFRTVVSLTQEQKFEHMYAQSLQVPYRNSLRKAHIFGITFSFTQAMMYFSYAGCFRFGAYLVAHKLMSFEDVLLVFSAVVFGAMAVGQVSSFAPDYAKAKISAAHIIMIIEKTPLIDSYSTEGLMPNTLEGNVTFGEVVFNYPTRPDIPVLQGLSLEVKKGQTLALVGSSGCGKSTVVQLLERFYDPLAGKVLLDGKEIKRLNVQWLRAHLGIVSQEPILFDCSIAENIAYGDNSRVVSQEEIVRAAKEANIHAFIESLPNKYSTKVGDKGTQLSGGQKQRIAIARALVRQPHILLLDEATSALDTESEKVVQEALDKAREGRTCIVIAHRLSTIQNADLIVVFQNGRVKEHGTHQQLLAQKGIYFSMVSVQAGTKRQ

SMILES	fold change [1, 10]	fold change [1, 11]	cell count [1, 12]	cell count [1, 13]	outcome [2]	z-score [3]	period change [4]	survival [5]	inhibition [6]	fluorescence ratio (interference) [7]	parasite load remaining [8]	viability [8] [%]	fluorescence slope change [9]
CCCCN(CC)c1nc(C)nc2c1c(C)cn2-c1c(C)cc(C)cc1C	1.08 (inactive)	0.964	6200	5770	inactive	-1.29 (inactive)							
Nc1ncnc2c1ncn2[C@@H]1O[C@H](CO)[C@H](O)C1O (some centres not stated)	1 (inactive)	1.47	11100	11100	inactive	2.61 (active)	0.045 h (inactive)	3.25 (inactive)	-1% (inactive)	0.9 (inactive)			
NC(C(=O)N[C@@H]1C(=O)N2C(C(=O)O)=C(Cl)CS[C@H]12)c1ccccc1 (some centres not stated)	1.02 (inactive)	2.15	10500	10300	inactive	0.38 (inactive)	0.03 h (inactive)		0% (inactive)	1 (inactive)			
OC[C@H]1O[C@@H](n2cnc3c(NC4CCCC4)ncnc32)C(O)[C@H]1O (some centres not stated)	0.956 (inactive)	1.31	9220	9650	inactive	1.05 (inactive)	-0.095 h (inactive)		-5% (inactive)	1 (inactive)			
N#CC(C#N)=C(N)/C(C#N)=C/c1ccc(O)cc1	0.894 (inactive)	1.36	8590	9610	inactive	0.29 (inactive)	-0.025 h (inactive)		-2% (inactive)	1 (inactive)	31.2% (inactive)	70.9	
NCC1OC(O[C@@H]2[C@H](O)C(OC3C(O)C(N)CC(N)C3OC3OC(CO)C(O)C(O)C3N)O[C@@H]2CO)C(N)C(O)C1O (some centres not stated)	0.998 (inactive)	1.38	9490	9510	inactive	0.61 (inactive)	0.005 h (inactive)		0% (inactive)	1 (inactive)			14.4% (inactive)
Nc1nc2ccc(Cl)cc2n2c(-c3ccccc3)nnc12	1.08 (inactive)	0.972	11200	10300	inactive	1.13 (inactive)							
CCCn1c(=O)c2c(ncn2C)n(CCC)c1=O	1 (inactive)	1.17	10000	9990	inactive	0.46 (inactive)	-0.02 h (inactive)		-3% (inactive)	1.1 (inactive)			
Nc1ccn(C2O[C@H](CO)[C@@H](O)C2(F)F)c(=O)n1 (some centres not stated)	1.18 (inactive)	1.01	1960	1660	inactive	-1.32 (inactive)							
CSc1nc(N)c2ncn([C@@H]3O[C@H](COP(=O)(O)OP(=O)(O)O)[C@H](O)C3O)c2n1 (some centres not stated)	1.03 (inactive)	1.82	11000	10800	inactive	0.32 (inactive)	-0.26 h (inactive)		33% (inactive)	0.9 (inactive)			
O=C(O)/C(=C/c1c(C(=O)O)[nH]c2cc(Cl)cc(Cl)c12)c1ccccc1	1.07 (inactive)	0.725	9940	9320	inactive	1.03 (inactive)	0.21 h (inactive)		0% (inactive)	1 (inactive)			
Nc1nc(Nc2ccccc2)nc2c1ncn2[C@@H]1O[C@H](CO)[C@H](O)C1O (some centres not stated)	0.974 (inactive)	1.23	9660	9910	inactive	0.02 (inactive)	-0.07 h (inactive)		-4% (inactive)	1 (inactive)			
O=C(c1cc(O)c(O)c([N+](=O)[O-])c1)c1ccccc1F	1.18 (inactive)	1.45	7010	5940	inactive	-0.165 (inactive)	0.055 h (inactive)		5% (inactive)	0.9 (inactive)			
Nc1nc2[nH]c(=O)cnc2c(=O)[nH]1	1.09 (inactive)	0.997	10400	9560	inactive	0.655 (inactive)	0 h (inactive)		-5% (inactive)	1 (inactive)			
O=C(NOCC1CC1)c1cc(Br)c(F)c(F)c1Nc1ccc(I)cc1Cl	1.16 (inactive)	1.35	1380	1180	inactive	-1.36 (inactive)							
C=C1C(=O)O[C@@H]2[C@H]3O[C@]3(C)CCC=C(C)CC[C@@H]12	1.05 (inactive)	1.06	5750	5500	inactive	-1.27 (inactive)	-0.22 h (inactive)		-6% (inactive)	1 (inactive)			
O=C(Nc1ccc2[nH]ncc2c1)C1CCC1	1.01 (inactive)	1.17	9900	9790	inactive	0.43 (inactive)							
CN1C2CCC1CC(OC(=O)C(O)c1ccccc1)C2 (configuration not stated)	1.02 (inactive)	1.06	10900	10700	inactive	0.155 (inactive)	0.16 h (inactive)						
CN1CCc2ccccc2Cc2[nH]c3ccccc3c2CC1	1.04 (inactive)	0.882	9860	9460	inactive	-0.35 (inactive)	-0.08 h (inactive)		-2% (inactive)	1 (inactive)			
C=CCn1c(=O)c2c(nc(-c3ccc(S(=O)(=O)O)cc3)n2C)n(C)c1=O	1.02 (inactive)	2.49	10300	10100	inactive	0.335 (inactive)	-0.155 h (inactive)		-3% (inactive)	1 (inactive)			
